For some of these results: Measured potencies and affinities stand elsewhere.

What all share (set-up): scale not given: direction of the effect not stated beside the values
For assay [1], the target named is Protein translocase subunit SecA (Escherichia coli (strain K12)) (UniProt P10408). Description: Assay to Identify E. coli SecA ATPase Inhibitors. In kind it is functional. To be noted: 30 µM.
Assay [2] addresses T1, Ubiquitin-activating enzyme e1, putative (Leishmania donovani (strain BPK282A1)) (UniProt E9BSI1).
T1 sequence (whole entry): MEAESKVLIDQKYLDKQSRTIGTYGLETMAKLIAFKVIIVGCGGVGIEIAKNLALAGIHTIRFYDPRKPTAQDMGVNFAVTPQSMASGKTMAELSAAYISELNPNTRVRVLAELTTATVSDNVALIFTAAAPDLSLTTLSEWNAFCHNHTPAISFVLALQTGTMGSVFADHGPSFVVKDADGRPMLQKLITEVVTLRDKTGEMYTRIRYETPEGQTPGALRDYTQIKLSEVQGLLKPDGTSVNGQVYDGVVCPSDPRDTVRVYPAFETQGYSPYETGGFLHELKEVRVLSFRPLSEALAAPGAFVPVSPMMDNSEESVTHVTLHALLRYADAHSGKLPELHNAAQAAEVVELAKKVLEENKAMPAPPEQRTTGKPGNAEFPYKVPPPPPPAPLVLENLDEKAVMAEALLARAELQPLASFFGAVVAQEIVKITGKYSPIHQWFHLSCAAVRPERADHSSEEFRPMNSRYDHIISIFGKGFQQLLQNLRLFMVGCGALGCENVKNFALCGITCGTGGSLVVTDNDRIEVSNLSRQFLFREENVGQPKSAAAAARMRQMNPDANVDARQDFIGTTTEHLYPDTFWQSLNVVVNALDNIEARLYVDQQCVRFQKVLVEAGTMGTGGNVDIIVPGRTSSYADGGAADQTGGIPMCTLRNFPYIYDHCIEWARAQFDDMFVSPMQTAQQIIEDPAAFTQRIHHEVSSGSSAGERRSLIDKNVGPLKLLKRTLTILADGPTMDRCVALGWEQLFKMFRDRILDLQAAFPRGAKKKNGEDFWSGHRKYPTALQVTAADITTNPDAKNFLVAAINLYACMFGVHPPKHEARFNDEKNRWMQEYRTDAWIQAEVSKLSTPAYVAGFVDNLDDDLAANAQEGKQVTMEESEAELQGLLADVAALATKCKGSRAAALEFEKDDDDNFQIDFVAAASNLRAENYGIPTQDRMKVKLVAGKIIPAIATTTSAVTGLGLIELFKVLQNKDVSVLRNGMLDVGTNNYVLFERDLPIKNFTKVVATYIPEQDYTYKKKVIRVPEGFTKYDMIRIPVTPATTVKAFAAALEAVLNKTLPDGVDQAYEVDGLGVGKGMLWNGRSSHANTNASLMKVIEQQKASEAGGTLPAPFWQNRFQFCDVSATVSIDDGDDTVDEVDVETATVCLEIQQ
Description: Leishmania donovani Ubiquitin Activating Enzyme (LdE1). In kind it is functional. To be noted: 30 µM.

Assay [3] has as its target AMP-activated protein kinase, AMPK (Homo sapiens) (UniProt P54646+O43741+P54619+Q9UGJ0+Q9Y478+Q13131+Q9UGI9). Description: AMP-dependent Kinase enzyme assay. An in vitro enzyme assay that detects ADP turnover that is directly proportional to AMPK activity. This uses naive AMPK that is activated during the assay with MK-8722. In kind it is functional. To be noted: 30 µM.

Assay [4] concerns the target Sialic acid-binding Ig-like lectin 9 (Homo sapiens) (UniProt Q9Y336). Nature of the assay: Hs-Siglec9 ALPHAscreen SOP 20170721. The following applies: 10 µM.
The next assay relates to Trypanosoma cruzi. Description: Trypanosoma cruzi phosphomannomutase and mannose-1-phosphate guanylyltransferase assay. To be noted: 10 µM. In kind it is functional.
For assay [5], the target named is T2, Arginase-2, mitochondrial (Homo sapiens) (UniProt P78540).
T2 sequence (whole entry): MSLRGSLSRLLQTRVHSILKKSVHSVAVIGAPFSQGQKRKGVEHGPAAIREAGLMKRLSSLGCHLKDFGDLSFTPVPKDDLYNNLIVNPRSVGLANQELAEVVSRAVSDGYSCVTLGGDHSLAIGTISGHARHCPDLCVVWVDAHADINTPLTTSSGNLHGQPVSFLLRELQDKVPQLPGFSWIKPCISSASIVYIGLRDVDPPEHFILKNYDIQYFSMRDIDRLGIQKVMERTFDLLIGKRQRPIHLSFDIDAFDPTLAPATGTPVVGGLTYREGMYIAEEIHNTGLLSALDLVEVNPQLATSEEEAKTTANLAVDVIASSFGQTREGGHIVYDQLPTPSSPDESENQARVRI
Nature of the assay: in vitro enzyme assay to detect the production of urea directly proportional to the activity of Arginase II. Also: in the data most compounds retested in dose-response had high values. Type of assay: functional. The following applies: 33.3 µM.

Assay [6] concerns the target T3, Proteasome subunit beta (Trypanosoma cruzi) (UniProt O96673).
T3 sequence (whole entry): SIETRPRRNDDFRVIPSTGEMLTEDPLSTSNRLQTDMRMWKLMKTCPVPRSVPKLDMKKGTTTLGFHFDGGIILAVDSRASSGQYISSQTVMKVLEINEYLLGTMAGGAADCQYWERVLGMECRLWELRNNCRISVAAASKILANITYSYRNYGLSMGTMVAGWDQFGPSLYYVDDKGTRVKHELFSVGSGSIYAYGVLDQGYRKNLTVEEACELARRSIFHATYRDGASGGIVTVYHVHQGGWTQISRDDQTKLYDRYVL
Nature of the assay: Trypanosoma cruzi proteasome chymotrypsin-like activity (TcProtChymo) assay. Also: in the data most compounds retested in dose-response had high values. The following applies: 9.37 µM. Type of assay: functional.

The species entered for a further assay is Homo sapiens. Nature of the assay: To identify inhibition of the IFN signalling (Jak-Stat) pathway via expression of an eGFP reporter gene under the control of an IFN-stimulated response element (ISRE) containing MxA promoter. Type of assay: functional. To be noted: 30 µM.
Assay [7] addresses T4, Tyrosyl-tRNA synthetase, putative (Trypanosoma cruzi (strain CL Brener)) (UniProt Q4DSP6).
T4 sequence (whole entry): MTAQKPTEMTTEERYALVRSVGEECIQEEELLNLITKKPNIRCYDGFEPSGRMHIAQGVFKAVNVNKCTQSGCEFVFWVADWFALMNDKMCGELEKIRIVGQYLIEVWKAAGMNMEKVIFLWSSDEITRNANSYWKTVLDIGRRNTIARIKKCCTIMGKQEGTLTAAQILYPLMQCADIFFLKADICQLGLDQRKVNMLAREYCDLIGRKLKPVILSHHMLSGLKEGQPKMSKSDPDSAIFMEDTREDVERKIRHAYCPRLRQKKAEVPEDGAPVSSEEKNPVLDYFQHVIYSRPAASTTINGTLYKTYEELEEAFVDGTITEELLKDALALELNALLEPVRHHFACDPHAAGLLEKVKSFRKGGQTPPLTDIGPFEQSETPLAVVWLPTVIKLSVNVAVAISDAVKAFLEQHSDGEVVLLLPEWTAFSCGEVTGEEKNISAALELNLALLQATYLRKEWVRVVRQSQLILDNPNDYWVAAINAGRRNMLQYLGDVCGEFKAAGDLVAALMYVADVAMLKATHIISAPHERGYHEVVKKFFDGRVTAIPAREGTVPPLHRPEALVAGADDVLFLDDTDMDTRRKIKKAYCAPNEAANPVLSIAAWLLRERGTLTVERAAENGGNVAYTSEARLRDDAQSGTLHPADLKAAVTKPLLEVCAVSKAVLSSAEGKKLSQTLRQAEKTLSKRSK
Nature of the assay: Trypanosoma cruzi tyrosyl tRNA synthetase (TcYRS) _High Tyrosine SOP. Also: in the data most compounds retested in dose-response had high values. In kind it is functional. The following applies: 30 µM.

Assay [8] addresses T4, Tyrosyl-tRNA synthetase, putative (Trypanosoma cruzi (strain CL Brener)). Nature of the assay: Trypanosoma cruzi tyrosyl tRNA synthetase (TcYRS) SOP. Type of assay: functional. To be noted: 30 µM.
Assay [9] addresses Chromo domain-containing protein 1 (Saccharomyces cerevisiae (strain ATCC 204508 / S288c) (Baker's yeast)) (UniProt P32657). Nature of the assay: ScCHD-1 Enzyme Inhibition Assay. Also: in the data most compounds retested in dose-response had high values. Type of assay: functional. The following applies: 30 µM.

Protein translocase subunit SecA (Escherichia coli (strain K12)), sequence (P10408 whole entry): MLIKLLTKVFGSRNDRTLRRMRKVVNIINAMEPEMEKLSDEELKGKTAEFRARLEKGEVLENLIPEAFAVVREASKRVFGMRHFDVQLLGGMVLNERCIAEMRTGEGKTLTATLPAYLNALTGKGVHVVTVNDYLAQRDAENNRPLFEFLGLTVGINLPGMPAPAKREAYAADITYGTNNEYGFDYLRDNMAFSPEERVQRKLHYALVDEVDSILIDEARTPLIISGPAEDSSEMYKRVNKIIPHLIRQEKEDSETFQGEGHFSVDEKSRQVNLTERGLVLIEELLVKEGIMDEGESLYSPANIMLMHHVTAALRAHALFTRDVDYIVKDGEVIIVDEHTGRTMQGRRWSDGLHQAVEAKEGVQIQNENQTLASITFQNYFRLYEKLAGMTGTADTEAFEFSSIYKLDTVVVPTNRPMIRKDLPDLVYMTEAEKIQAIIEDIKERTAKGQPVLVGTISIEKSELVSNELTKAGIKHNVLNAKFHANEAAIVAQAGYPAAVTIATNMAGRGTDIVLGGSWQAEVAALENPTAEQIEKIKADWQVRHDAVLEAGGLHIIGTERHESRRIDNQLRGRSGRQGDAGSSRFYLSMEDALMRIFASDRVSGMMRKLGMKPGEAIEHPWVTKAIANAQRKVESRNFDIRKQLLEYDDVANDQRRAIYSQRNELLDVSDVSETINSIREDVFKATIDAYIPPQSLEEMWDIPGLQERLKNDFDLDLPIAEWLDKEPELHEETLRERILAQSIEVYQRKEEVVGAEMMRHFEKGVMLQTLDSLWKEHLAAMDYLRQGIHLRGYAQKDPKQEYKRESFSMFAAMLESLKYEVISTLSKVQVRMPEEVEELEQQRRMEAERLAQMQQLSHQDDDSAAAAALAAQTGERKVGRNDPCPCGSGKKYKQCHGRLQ
Chromo domain-containing protein 1 (Saccharomyces cerevisiae (strain ATCC 204508 / S288c) (Baker's yeast)), sequence (P32657 whole entry, the tested form may be a part): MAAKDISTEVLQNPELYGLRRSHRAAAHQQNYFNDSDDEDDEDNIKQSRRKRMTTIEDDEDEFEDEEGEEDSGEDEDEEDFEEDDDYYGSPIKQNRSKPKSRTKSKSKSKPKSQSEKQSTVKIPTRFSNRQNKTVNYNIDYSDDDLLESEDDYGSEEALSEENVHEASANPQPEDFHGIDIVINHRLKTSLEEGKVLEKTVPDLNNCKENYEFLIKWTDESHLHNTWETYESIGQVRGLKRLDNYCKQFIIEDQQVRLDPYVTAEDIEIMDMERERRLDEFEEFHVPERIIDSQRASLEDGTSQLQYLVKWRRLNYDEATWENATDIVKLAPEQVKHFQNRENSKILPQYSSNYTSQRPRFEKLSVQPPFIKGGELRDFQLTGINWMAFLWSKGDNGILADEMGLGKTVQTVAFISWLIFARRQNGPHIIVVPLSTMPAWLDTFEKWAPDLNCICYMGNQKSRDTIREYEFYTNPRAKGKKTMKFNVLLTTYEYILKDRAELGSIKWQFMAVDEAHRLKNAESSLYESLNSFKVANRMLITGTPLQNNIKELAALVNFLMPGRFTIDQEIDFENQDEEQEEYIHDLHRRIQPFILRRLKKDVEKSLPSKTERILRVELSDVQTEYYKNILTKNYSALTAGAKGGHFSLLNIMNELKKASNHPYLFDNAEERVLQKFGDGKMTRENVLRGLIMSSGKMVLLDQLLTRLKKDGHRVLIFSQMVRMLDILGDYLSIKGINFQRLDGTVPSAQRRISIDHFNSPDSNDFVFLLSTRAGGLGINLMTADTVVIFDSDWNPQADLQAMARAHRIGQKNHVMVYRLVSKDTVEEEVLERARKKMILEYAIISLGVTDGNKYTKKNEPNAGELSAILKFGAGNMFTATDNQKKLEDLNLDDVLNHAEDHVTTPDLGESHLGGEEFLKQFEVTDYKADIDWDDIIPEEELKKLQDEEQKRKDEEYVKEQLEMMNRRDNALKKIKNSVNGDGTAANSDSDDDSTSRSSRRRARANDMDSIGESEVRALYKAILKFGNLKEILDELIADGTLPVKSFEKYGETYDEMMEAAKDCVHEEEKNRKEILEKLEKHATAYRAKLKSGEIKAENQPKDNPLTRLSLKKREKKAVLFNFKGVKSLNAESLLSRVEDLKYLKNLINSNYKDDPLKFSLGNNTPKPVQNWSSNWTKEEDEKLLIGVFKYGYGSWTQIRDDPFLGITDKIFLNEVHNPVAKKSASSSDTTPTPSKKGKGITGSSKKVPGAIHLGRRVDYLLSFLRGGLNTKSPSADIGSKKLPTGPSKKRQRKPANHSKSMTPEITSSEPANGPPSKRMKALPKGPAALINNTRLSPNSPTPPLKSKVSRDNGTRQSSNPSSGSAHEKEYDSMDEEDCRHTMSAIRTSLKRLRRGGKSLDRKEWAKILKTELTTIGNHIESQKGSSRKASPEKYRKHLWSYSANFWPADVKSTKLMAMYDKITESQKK
Sialic acid-binding Ig-like lectin 9 (Homo sapiens), sequence (Q9Y336 whole entry): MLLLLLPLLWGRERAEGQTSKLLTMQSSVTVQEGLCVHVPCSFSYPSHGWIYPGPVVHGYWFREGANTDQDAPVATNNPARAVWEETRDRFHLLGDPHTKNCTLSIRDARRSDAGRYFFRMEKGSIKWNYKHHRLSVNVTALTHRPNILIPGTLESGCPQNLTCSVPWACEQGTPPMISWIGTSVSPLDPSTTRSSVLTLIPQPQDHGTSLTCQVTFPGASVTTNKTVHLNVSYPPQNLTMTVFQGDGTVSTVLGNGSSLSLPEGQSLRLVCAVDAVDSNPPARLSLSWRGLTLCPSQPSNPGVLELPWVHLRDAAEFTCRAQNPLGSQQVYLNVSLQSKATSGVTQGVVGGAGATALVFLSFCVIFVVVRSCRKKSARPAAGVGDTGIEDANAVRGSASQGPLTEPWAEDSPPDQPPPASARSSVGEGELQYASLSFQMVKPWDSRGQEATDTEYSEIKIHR

Turning to `CCOc1ccc(NC(=O)c2cnc(N3CCCC3)nc2C)cc1`, the Percent Effect in assay [1] was -4.12%; in [2] it was 5.2%; in assay [3] it was -3.01%; in [4], -0.674%; with Trypanosoma cruzi it was 1.48%; in assay [5], 3.23%. Further, the Percent Effect in assay [6] was 5.22%; in the assay listed under Homo sapiens it was 11.8%; in assay [7], 4.23%; in assay [8], 16.7%; in assay [9], -8.66%.

For `CNC(=O)C(C)(C)NC(=O)c1cc(OCC2CCC2)cc(C(=O)OC)c1`, the Percent Effect in [1] is -0.888%; in assay [2], 11%; in [3], 28.1%; in assay [4], -1.12%; in the assay with Trypanosoma cruzi, 2.35%; in [5], 15.9%. In addition, the Percent Effect in assay [6] is 12.6%; in the assay filed under Homo sapiens, 31.3%; in assay [7] it was 6.45%; in [8], 15%; in assay [9], -3.04%.

On to `O=C(Cn1cc(C(=O)O)ccc1=O)Nc1ccc(Cl)cc1F`, for which the Percent Effect in assay [1] is -1.04%; in assay [2], 20%; in assay [3], -5.95%; in assay [4], 0.752%; in the assay with Trypanosoma cruzi, 1.38%; in assay [5], -4.75%. The Percent Effect in assay [6] is 10.7%; in the assay filed under Homo sapiens, 9.59%; in assay [7], 7.41%; in assay [8], 10.3%; in [9] it was -12%.

On to `N#Cc1ccc(CNC(=O)NC2CCN(CC(F)F)CC2)cc1`, for which the Percent Effect is -5.31% in assay [1]; 2.7% in [2]; 0.0143% in assay [3]; 20.2% in [4]; 10.8% in the assay on Trypanosoma cruzi; -2.23% in assay [5]. Further, the Percent Effect in assay [6] was 12.3%; in the assay filed under Homo sapiens, 8.62%; in assay [7], 4.3%; in [8], 16.1%; in assay [9] it was -4.65%.

`CC(C)(C)C(=O)NCCn1ccc(-c2ccncc2)n1`: the Percent Effect is -2.96% in assay [1]; 2.74% in assay [2]; -5.12% in assay [3]; 4.58% in assay [4]; 3.33% with Trypanosoma cruzi; 11.4% in [5]. The Percent Effect was 9.23% in assay [6]; 21.9% in the assay filed under Homo sapiens; 1.07% in assay [7]; 2.5% in assay [8]; -2.64% in [9].

With `CCc1ccc(C(=O)O)cc1S(=O)(=O)Nc1ccc(F)c(C#N)c1`, the Percent Effect in assay [1] is -2.04%; in assay [2] it was -2.7%; in assay [3] it was -11.6%; in [4], 10.6%; in the assay on Trypanosoma cruzi, 3.87%; in [5] it was -0.802%. Moreover, the Percent Effect in assay [6] is 1.08%; in the assay filed under Homo sapiens it was 7.96%; in assay [7] it was -2.46%; in assay [8], 1.24%; in [9] it was -2.76%.

In the case of `CC(=O)N1CCCC1c1ccc(-c2c(C)noc2C)cn1` (stereo unspecified), the Percent Effect in assay [1] is 0.953%; in assay [2] it was -4.05%; in assay [3], 8.36%; in assay [4] it was 2.83%; in the assay with Trypanosoma cruzi, -3.56%; in [5], 6.26%. Further, the Percent Effect in assay [6] is 4.52%; in the assay listed under Homo sapiens, 5.24%; in assay [7], -1.07%; in [8], -3.9%; in assay [9] it was 3.24%.

Consider `CN(Cc1nccs1)c1nc(-c2ccccn2)nc2c1CCNCC2`, for which the Percent Effect in assay [1] was -3.65%; in assay [2], -1.39%; in assay [3], -0.513%; in assay [4], -2.23%; in the assay with Trypanosoma cruzi it was 4.57%; in assay [5], -2.21%. Besides, the Percent Effect in [6] was 8.95%; in the assay filed under Homo sapiens it was 11.4%; in assay [7], 10.5%; in [8] it was 12.8%; in assay [9], -1.22%.

For the molecule `COCCC(=O)N1CCC2(CN(Cc3ccc(OC)c(F)c3)C2)C1`, the Percent Effect in [1] was 1.99%; in [2], 13.7%; in assay [3], -3.76%; in assay [4], 8.62%; in the assay on Trypanosoma cruzi it was 5.16%; in assay [5], 0.399%. Moreover, the Percent Effect in assay [6] is 6.42%; in the assay listed under Homo sapiens it was -17.9%; in assay [7], 6.25%; in [8], 18.5%; in assay [9] it was -0.472%.

Consider `COc1cccc(Cc2nnc(SC3CCOC3=O)o2)c1` (stereo unspecified), for which the Percent Effect is -4.53% in [1]; -2.67% in assay [2]; -9.71% in [3]; 15.1% in assay [4]; 2.04% with Trypanosoma cruzi; 0.521% in [5]. The Percent Effect in assay [6] is 5.41%; in the assay listed under Homo sapiens it was 5.46%; in [7], -4.92%; in assay [8] it was 8.64%; in assay [9], -2.72%.

In the case of `COC(=O)C(NC(=O)C(C)C)c1cc(F)ccc1F` (stereo unspecified), the Percent Effect was -3.03% in [1]; 10.4% in assay [2]; 3.19% in [3]; 15.7% in assay [4]; -2.43% in the assay with Trypanosoma cruzi; 7.12% in assay [5]. Moreover, the Percent Effect was 3.38% in assay [6]; 22.8% in the assay filed under Homo sapiens; 2.91% in assay [7]; 9.76% in assay [8]; -4.93% in assay [9].

The values above are taken from ChEMBL document CHEMBL3988442, “University of Dundee, Small-Polar-MMV Screening Library” (2021).
